Only some compounds are listed: those with a hit (about 3.1% of all), similar ones and a draw of the others.
PI4K2A inh: qHTS for small molecular inhibitors of PI4K2A | purified PI4K2A, ADP-Glo luminescence, 1 h; active compounds read low | activity change, negative = inhibition, % at 76.9 µM | 0.13% of 420,000 active | AID 1346378, 2018; in the data active = activity change below about -50%; inconclusive = mostly about -30% to -49%;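 note: -100% = wells without enzyme as full effect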
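In this quantitative HTS, ADP production by PI4K2A was quantified luminescently after 1 h at ambient temperature; 100 microM adenosine served as plate-quality control.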
GLS inh: qHTS for Inhibitors of Glutaminase (GLS) | Glutaminase kidney isoform, mitochondrial (Homo sapiens), O94925 | GLS enzymatic activity, qHTS titration | Potency, µM (titrated, usually from 45.5 µM), for the others: at the top dose activity change, negative = inhibition, usual class: inhibitors | 0.21% of 410,000 active | AID 624170, 2012; note: potency is the fitted concentration of half-maximal effect
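Compounds were pin-transferred onto hKGA, after which L-glutamine (1 mM solution) and a detection mix of glutamate oxidase, HRP and Amplex Red were added. Initial and 30 min RT fluorescence reads were collected.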
KAT2A inh: qHTS Assay for Inhibitors of GCN5L2. Histone acetyltransferase KAT2A (Homo sapiens), Q92830. GCN5L2 HAT assay, ThioGlo1 CoA-SH fluorescence. Potency, µM (titrated, usually from 58.9 µM), inactives show top-dose activity change, negative = inhibition, usual class: inhibitors. 0.21% of 390,000 active. AID 504327, 2011; note: potency is the fitted concentration of half-maximal effect
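GCN5L2 (20 nM) in 50mM HEPES pH 7.5, 0.1mM EDTA, 0.01% Tween-20 preincubated 15 min with compounds at room temperature. Reaction started with H3(1-25) 75uM, acetyl-CoA 70uM, ThioGlo1 50uM; CoA-thiol fluorescence (Ex340/Em540) read at 0 and 20 min.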
PLK1 PBD block: qHTS for Inhibitors of PLK1-PDB (polo-like kinase 1 - polo-box domain): Primary Screen. Potency, µM, for inactives: max response, negative = inhibition, most hits filed as inhibitors. Plk1 PBD binding of FITC phosphopeptide, fluorescence polarization. 2.8% of 360,000 active. Serine/threonine-protein kinase PLK1 (Homo sapiens), P53350; note: potency is the fitted concentration of half-maximal effect; series mostly up to about 57 µM; nearly all actives have a fitted effect of over 65% in size
Target sequence (P53350 whole entry, looked up, the tested form may be a part): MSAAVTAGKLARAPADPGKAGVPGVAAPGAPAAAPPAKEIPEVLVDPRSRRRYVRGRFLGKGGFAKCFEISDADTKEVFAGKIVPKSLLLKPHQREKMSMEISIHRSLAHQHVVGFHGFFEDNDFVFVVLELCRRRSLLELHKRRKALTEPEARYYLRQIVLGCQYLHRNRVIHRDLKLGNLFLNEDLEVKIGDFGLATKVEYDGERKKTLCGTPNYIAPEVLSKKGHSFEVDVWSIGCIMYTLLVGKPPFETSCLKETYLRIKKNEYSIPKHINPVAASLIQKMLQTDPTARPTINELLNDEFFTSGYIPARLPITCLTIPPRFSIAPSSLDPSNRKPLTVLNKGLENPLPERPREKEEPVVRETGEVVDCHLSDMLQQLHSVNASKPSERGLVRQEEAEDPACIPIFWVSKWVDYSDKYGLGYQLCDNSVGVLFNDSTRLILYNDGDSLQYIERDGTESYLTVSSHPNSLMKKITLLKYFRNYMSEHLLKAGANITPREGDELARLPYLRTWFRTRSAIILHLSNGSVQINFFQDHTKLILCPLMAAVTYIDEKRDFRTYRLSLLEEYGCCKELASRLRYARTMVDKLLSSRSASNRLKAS
VDR inhibitor: Inhibitors of the vitamin D receptor (VDR): qHTS | Potency, µM, inactives show max response, negative = inhibition, hits mostly inhibitors | Vitamin D3 receptor (Homo sapiens), P11473 | AID 504847, 2011 | VDR-SRC2-3 peptide fluorescence polarization, 2 h | 0.93% of 400,000 active; note: potency is the fitted concentration of half-maximal effect
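Signal is fluorescence polarization, reporting how far test compounds block the interaction of VDR with the SRC2-3 coregulator peptide after a 2 h room-temperature incubation.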
Starred values were filed as active, the others as inactive; ? = inconclusive; . = no result shown; ! = a repeat was not active. Unless noted, calls come from the whole dose curve; as a rule, active = well fitted curve in the direction sought with a large enough effect; inconclusive = small, poorly fitted or top-dose-only effect, or another doubt; inactive = no such curve, though single readings can be large; an effect the other way counts as inactive or inconclusive. Unless noted, % is set by controls: 0 for no effect and ±100 for the full control effect.

SMILES	PI4K2A inh	GLS inh	KAT2A inh	PLK1 PBD block	VDR inhibitor
CC(C)CCNC(=O)C1CCN(c2cncnc2)CC1	-5	.	.	.	.
N#C/C(=C/c1ccncc1)c1nc2ccccc2s1	5	4%	1%	-9%	71µM*
COc1ccc(-c2cc3nc(C)n(N)c(=O)c3s2)cc1	-87*	-2%	-24%	-3%	6%
Cc1cc(C)cc(N2C(=O)CN(Cc3ccccc3)C2=S)c1	-2	14%	-30%	24µM*	-26%
S=c1nc(-c2cc(Cl)ccc2Cl)[nH][nH]1	-4	-11%	3.5µM*	15µM*	?
O=C(/C=C/c1ccc2c(c1)OCO2)c1ccc[nH]1	-10	2%	-7%	-27%	4%
CS(=O)(=O)c1ccc(Cn2c3c(c4cc(F)cc(F)c42)CCC[C@H]3CC(=O)O)cc1	.	.	-16%	.	25µM*
CCOc1ccc(NC(=O)NCC2CCN(c3ccc(OC)cc3)C2)cc1 (stereo unspecified)	10	15%	3%	1%	10%
Cc1ccc(S(=O)(=O)NCC2CN(S(=O)(=O)c3ccc(C)cc3)c3ccccc3C(=O)N2c2ccc(F)cc2)cc1 (stereo unspecified)	-3	.	.	.	.
S=C1Nc2ccccc2CS1	-4	7%	.	-15%	.
O=[N+]([O-])CC(=Nc1ccc(Cl)cc1)N/N=C\c1oc(O)c2ccccc12	1	0%	-10%	17µM*	?
COc1ccc(/C=C\c2nc(O)c([N+](=O)[O-])c(=O)[nH]2)cc1O	-6	128%	-1%	2%	-23%
O=C(NN1CCOCC1)c1ccccc1F	6	-11%	-7%	-12%	-1%
O=S(=O)(N/N=C/c1ccccc1F)c1ccccc1	2	-4%	-4%	15µM*	?
Cc1ncc(CO)c(/C=N/NC(=O)c2ccc(O)cc2)c1O	3	15%	?	-3%	-10%
CN(CCC#N)C(=O)COC(=O)c1cccnc1Nc1ccccc1F	1	-2%	1%	27µM*	-11%
COc1ccc(NC(=O)C2CCCCN2N)cc1OC (stereo unspecified)	6	26%	-2%	27µM*	-13%
COc1ccccc1NS(=O)(=O)c1ccc(C(N)=O)cc1	-2	-2%	-10%	24µM*	-5%
CCc1ccccc1NC(=O)[C@@H](c1ccccc1)N1Cc2ccccc2C1=O	-1	0%	-2%	.	-18%
Cc1cccc(NC(=O)CCC(=O)OCC(=O)c2ccc(Oc3ccc([N+](=O)[O-])cc3)cc2)c1	0	-3%	-4%	11µM*	?
CC1=C(C#N)c2nc(N)c(C#N)c(C)c2/C1=C\c1ccc(OCC(=O)O)c(Cl)c1	-5	77%	?	8.4µM*	-5%
Cc1noc(NS(=O)(=O)c2ccc(NC(=O)NC(C)(C(F)(F)F)C(F)(F)F)cc2)c1C	-3	5%	17%	-9%	12%
COc1cc(N)c2ncccc2c1Br	-52*	-3%	.	-13%	-7%
Cc1cccc(NC(=O)Cn2c(=O)n(CC3CCC(C(=O)NCCc4ccccc4)CC3)c(=O)c3ccccc32)c1 (stereo unspecified)	-4	4%	0%	.	-12%
CCCC[C@@H]1Cc2[nH][nH]c(=O)c2[C@@H](c2ccc(Cl)cc2)O1	-6	-5%	.	-22%	.
SMILES	PI4K2A inh	GLS inh	KAT2A inh	PLK1 PBD block	VDR inhibitor
O=C(O)CCCN1C(=O)/C(=C\c2ccc(-c3nc4ccccc4s3)o2)SC1=S	4	?	?	11µM*	?
S=c1nc(-c2cccc(Cl)c2)[nH][nH]1	1	-17%	-17%	-26%	-15%
COc1ccc(OC)c(NC(=O)C2CCCN(S(=O)(=O)c3cccc4nsnc34)C2)c1 (stereo unspecified)	-13	?	-4%	3.4µM*!	-20%
Oc1cc(CNC2CCCCC2)c(O)cc1CNC1CCCCC1	-6	?	.	5.3µM*	-15%
CC(O)[C@H]1CN=C(N)N1CC1CCCCC1 (stereo partly specified)	0	-10%	.	27µM*	?
Cc1cc(OC(=O)c2ccccc2Br)cc(=O)n1C	78	12%	-2%	21µM*	-7%
CN1CCN(C(=O)CCCN2C(=O)/C(=C/c3ccc(Cl)cc3)SC2=S)CC1	3	3%	-6%	0%	-7%
S=c1ncc2[nH]c(=S)[nH]c2[nH]1	-8	?	.	1.7µM*	32µM*
CNC(=S)N/N=C/c1c(C(=O)OC)cnn1-c1ccc(Cl)cc1	-29	.	.	.	.
COC[C@@H]1CCCN1c1ccc2c(c1)O[C@@H]1CCN(C1)S2(=O)=O	-4	.	.	.	.
CCOc1ccccc1C(=O)N[C@H](C(=O)NCc1ccccc1)C(C)C	10	4%	-5%	-1%	19%
COc1ccc(-c2nc(S(=O)(=O)c3ccc(C)cc3)c(N3CCCCC3)o2)cc1	-2	-7%	-7%	.	89µM*
COC(=O)C=P(c1ccccc1)(c1ccccc1)c1ccccc1	.	.	.	.	9%
CC1=CC2=NC(=O)CC(C)(C(=O)N(CC(=O)NC3CCCC3)c3cc(C)cc(C)c3)N2C=C1 (stereo unspecified)	-1	34%	1%	27µM*	?
